# In PubChem BioAssay AID434970 (Sanford-Burnham Center for Chemical Genomics, 2010):
# About 310 (2.8%) of roughly 11,000 compounds were called active. No stated cut-off is given here; in the data, active means activity change below about -85%; inactive means the rest. What follows is part of a selection rich in actives, with near analogues and random picks from the rest.
# Test system: intestinal alkaline phosphatase [Mus musculus]
# Experiment: activators of mouse IAP, confirmation, biochemical, luminescence, single concentration (AID 434970)
# Conditions: purified mouse IAP, CDP-Star luminescence, 30 min, at 10 µM; activation factor: measured here: IAP activation factor, stronger effect = higher value; activity change, negative = activation: stronger effect = lower value
SMILES,activation factor,"activity change, negative = activation"
COc1ccc(C2CC(c3ccccc3C(F)(F)F)=NN2c2ccc(S(N)(=O)=O)cc2)cc1 (stereo not given),2.21,-121% (active)
CCNC(=O)COc1cc(C)c(Cl)c(C)c1,1,-0.4% (inactive)
CNC[C@H]1Oc2ccc(NC(=O)Nc3ccc4c(c3)OCO4)cc2C(=O)N([C@H](C)CO)C[C@@H]1C,1.48,-47.9% (inactive)
COc1cc(CNc2ncnc3c2[nH]c2ccc(C)cc23)cc(OC)c1,2.97,-197% (active)
COc1ccc(Cl)cc1NC(=O)CN1CCC(n2nnc3ccccc32)CC1,0.96,4.05% (inactive)
COc1ccc(NC(=O)N(C)C[C@H]2Oc3ccc(NC(=O)NC4CCCCC4)cc3C(=O)N([C@H](C)CO)C[C@@H]2C)cc1,1.61,-60.9% (inactive)
C[C@@H]1CN([C@H](C)CO)C(=O)c2cc(NC(=O)Nc3cccc4ccccc34)ccc2O[C@H]1CN(C)Cc1ccc(C(F)(F)F)cc1,2.2,-120% (active)
COc1cccc(C(CC(=O)Nc2cccc3ccccc23)NC(=O)c2ccccc2)c1 (stereo not given),2.19,-119% (active)
CCOCCCNC(=O)c1ccccc1SCC,1.04,-4% (inactive)
COc1ccc(NC(=O)C2CCN(c3nnnn3-c3ccccc3)CC2)cc1,0.976,2.45% (inactive)
COC(=O)c1ccc(N2CCN(C)CC2)c(NC(=O)c2cc3ccccc3o2)c1,1.03,-3.1% (inactive)
COc1ccc(C(=O)OC(C(=O)c2ccccc2)c2ccccc2)cc1 (stereo not given),0.982,1.8% (inactive)
O=C(Nc1ccc(Cl)cc1)N[C@@H]1c2c(ccc3ccccc23)OC[C@@H]1CO,4.85,-385% (active)
Nc1ccccc1NC(=O)c1ccccc1,1.09,-8.9% (inactive)
CCCN(CCC)C(=O)c1ccc2c(c1)OCO2,1.05,-5.1% (inactive)
O=C(NCCc1ccncc1)Nc1ccc(Cl)cc1,1.09,-8.6% (inactive)
O=C(Cn1c(-c2ccccc2Cl)nc2ccccc21)Nc1cccc(Cl)c1,2.51,-151% (active)
C#CCOCCOCCOCCNc1nc(N2CCN(C(=O)CCCCCCCCCCNC(=O)[C@H](CCCCN)n3cc(CCCC(=O)O)nn3)CC2)nc(N2CCN(C(=O)CCCCCCCCCCNC(=O)[C@H](CCCN=C(N)N)n3cc(C[C@@H](C)CC)nn3)CC2)n1,2.67,-167% (active)
Cc1ccccc1NC(=S)NC(NC(=O)COc1ccccc1)C(Cl)(Cl)Cl (stereo not given),1.73,-73% (inactive)
O=C(O)CS(=O)(=O)c1ccc(Oc2ccc(S(=O)(=O)CC(=O)O)cc2)cc1,1.1,-10.4% (inactive)
CCOc1ccc(-n2cc(C(=O)Nc3ccc(Cl)cn3)c3cc(OC)c(OC)cc3c2=O)cc1,0.946,5.4% (inactive)
O=C(NCC1CCN(Cc2cccc(Cl)c2)CC1)Nc1ccccc1Cl,2.17,-118% (active)

SMILES,activation factor,"activity change, negative = activation"
COCCNC(=O)Cn1c(=O)n(Cc2ccco2)c(=O)c2ccccc21,1.06,-6.35% (inactive)
O=S(=O)(NCc1cccs1)c1cccc(S(=O)(=O)N2CCCCC2)c1,0.903,9.65% (inactive)
CCC(C)c1ccc(NC(=O)C2CC2)cc1 (stereo not given),1.07,-7.35% (inactive)
Cc1ccc(-c2csc(N)n2)s1,0.219,78% (inactive)
CCCCN1CCS(=O)(=O)N(Cc2ccccc2Br)CC(C(=O)OC)C1 (stereo not given),0.992,0.8% (inactive)
CC1CN(c2nc3c(c(=O)n(Cc4ccc(Cl)c(Cl)c4)c(=O)n3C)n2C)CC(C)O1 (stereo not given),1.01,-0.8% (inactive)
Nc1ncnc2c1ncn2[C@@H]1O[C@H](CNS(=O)(=O)c2cc(S(=O)(=O)c3ccccc3)cs2)[C@@H](O)[C@H]1O,1.08,-7.65% (inactive)
CC1=NN(/C(=N\c2nnc(C)s2)Nc2ccc(C(C)(C)C)cc2)[C@H](c2ccc(C)cc2)S1,0.976,2.45% (inactive)
Cc1ccc(-c2cc(-c3ccccc3)c3c(N)c(S(C)(=O)=O)sc3n2)cc1,0.966,3.45% (inactive)
Cc1cc(C)nc(N2CCC(C(=O)NCc3cccc(C(F)(F)F)c3)CC2)n1,0.95,5.1% (inactive)
Cc1ccc(Nc2nc(CSc3nnnn3C)cs2)cc1,0.806,19.4% (inactive)
O=C(CCN1CCN(C/C=C/c2ccccc2)CC1)Nc1ccccc1,1.08,-8% (inactive)
COc1cccc(OCC(=O)Nc2ccccc2NC(C)=O)c1,1.08,-8.25% (inactive)
CN(C)CCCNC(=O)C[C@H]1C[C@H](C(=O)N2CCCCC2)[C@@]2(CCc3ccccc3)c3[nH]c4cc(-c5ccco5)ccc4c3CCN2C1=O,1.28,-28.4% (inactive)
Cc1ccc(SCc2nc3ccccc3n2CC(=O)Nc2ccc(Cl)cc2)cc1,1.85,-85.5% (active)
O=C(c1ccc(C(=O)N2CCOCC2)nc1)N1CCOCC1,1.09,-8.9% (inactive)
COc1ccc(-n2c(COc3ccccc3)nnc2SCC(N)=O)cc1,0.967,3.3% (inactive)
CCOC(=O)c1c(NC(=O)CSc2nnc(CNc3ccc(F)cc3)o2)sc(C(C)=O)c1C,0.797,20.2% (inactive)
C[C@H]1CN([C@@H](C)CO)C(=O)c2cc(NC(=O)Nc3cccc4ccccc34)ccc2O[C@@H]1CN(C)Cc1ccc(-c2ccccc2)cc1,2.14,-114% (active)
CC1CCCCC1NC(=S)Nc1ccc(SC(F)F)cc1 (stereo not given),1.52,-51.8% (inactive)
CC(C)OC(=O)CSc1nc2cccnc2n1C1CCCCC1,0.982,1.75% (inactive)
O=C(Nc1ccccc1)Nc1ccc2c(c1)CCC2,1.95,-94.8% (active)

SMILES,activation factor,"activity change, negative = activation"
N/C(COc1cccc(Cl)c1)=N\NS(=O)(=O)c1ccccc1,0.875,12.6% (inactive)
C=CCn1cc(CN2CCC(C(=O)Nc3cccc(-c4cccc(F)c4)c3)CC2)c(C)n1,2.94,-194% (active)
O=C(Nc1ccc(S(=O)(=O)N2CCCCCC2)cc1)C1CCCO1 (stereo not given),0.946,5.4% (inactive)
Cc1cccc(C2=NN(c3ccccc3)[C@H](CO)[C@H]2c2ccc(Cl)cc2)c1,1.89,-89.3% (inactive)
O=C(Nc1cccc(-c2cccc(F)c2)c1)C1CCN(C2CCC2)CC1,2.55,-155% (active)
Cn1nc(OC(=O)Nc2cccc(Cl)c2)cc1C(F)(F)F,2.51,-151% (active)
O=C(NOCc1ccccc1)c1ccccc1,0.948,5.2% (inactive)
S=C(Nc1cc(Cl)cc(Cl)c1)NC1CCN(Cc2ccccc2)CC1,1.54,-53.5% (inactive)
O=C(CCCOc1ccccc1)Nc1nncs1,1.02,-1.6% (inactive)
O=C(CCN1C(=O)c2ccccc2C1=O)NC(=S)Nc1cccc(Cl)c1,0.956,4.4% (inactive)
Cc1ccccc1NC(=S)NC(NC(=O)c1ccccc1C)C(Cl)(Cl)Cl (stereo not given),2.07,-107% (active)
O=C(Cn1cnc2c(NCc3ccccc3)ncnc21)NCc1ccc2[nH]ccc2c1,1.1,-9.85% (inactive)
CCCCCCNC(=O)N[C@@H](C(=O)NCCC[C@H]1CN2C(=NC[C@@H]2Cc2ccccc2)N1CCc1cccc(OC)c1)C(C)C,3.11,-211% (active)
CCc1cccc(CC)c1NC(=O)CSc1nc2ccc(N3C(=O)C4C5C=CC(C5)C4C3=O)cc2s1 (stereo not given),0.959,4.1% (inactive)
Fc1cccc(NC(=S)NCc2ccc(Cl)cc2)c1,1.31,-30.9% (inactive)
COc1ccc(OC)c(NC(=O)C(=O)/C=C(\O)c2cc(OC)ccc2OC)c1,0.905,9.55% (inactive)
Cc1c(Cl)cccc1NC(=S)NCc1ccccc1,1.04,-4% (inactive)
Cc1cccc(-n2nnc(C(=O)NC3CCCc4ccccc43)c2N)c1 (stereo not given),1.01,-1.4% (inactive)
COc1ccc(NC(=O)Nc2ccc3c(c2)N(C)C(=O)CS3)cc1OC,1.48,-48.4% (inactive)
Cc1ccc(C(=O)O)cc1S(=O)(=O)N1CCSCC1,0.916,8.35% (inactive)
Cc1cccc(C2=NN(c3ccccc3)[C@@H](C(=O)N3CCOC3=O)[C@@H]2c2ccccc2)c1,0.97,3% (inactive)
NC(=O)CSCc1cccc(Br)c1,1.01,-0.9% (inactive)

SMILES,activation factor,"activity change, negative = activation"
CCc1ccccc1NC(=S)NC1CC2CCCC(C1)N2Cc1cccs1 (stereo not given),1.01,-0.9% (inactive)
COc1ccc(C2C(C(=O)Nc3ccccc3)=C(C)N=C3SCC(=O)N32)cc1 (stereo not given),0.843,15.7% (inactive)
CCCCOc1ccc(-c2nnc(-c3ccncc3)o2)cc1,0.94,6.05% (inactive)
Cc1cccc(N2O[C@H]3C=CC2CCCC3)n1,1.02,-2.2% (inactive)
O=C(NCc1ccc(Cl)cc1Cl)C1CCN(S(=O)(=O)c2ccc3c(c2)OCCCO3)CC1,1.48,-48.2% (inactive)
O=C(Nc1ccc(-n2ccc(C(F)(F)F)n2)cc1)Nc1cccc(Cl)c1,1.92,-91.7% (active)
Cc1cccc(NC(=O)c2cn(-c3ccccc3)nc2-c2ccccc2)c1,1.64,-64% (inactive)
COc1cc(NC(=O)C2CCCN(c3ncccn3)C2)cc(OC)c1 (stereo not given),1.11,-10.6% (inactive)
COc1ccc(N2CCN(C(=O)Nc3cccc(C(F)(F)F)c3)CC2)cc1,1.14,-14.2% (inactive)
CC[C@@H]1C(c2cccc(C)c2)=NN(c2ccccc2)[C@H]1C(=O)N1CCOC1=O,1.14,-14.2% (inactive)
CCOC(=O)c1sc(N=NC2=C(O)CCCC2=O)c(C(=O)OCC)c1C,0.794,20.6% (inactive)
CCOc1ccc(C2C(C#N)=C(N)N(c3sc4c(c3C#N)CCCC4)C3=C2C(=O)CCC3)cc1 (stereo not given),0.903,9.65% (inactive)
COC(=O)C(NC(=O)CCc1c(C)nc2ncnn2c1C)C(C)C (stereo not given),0.949,5.15% (inactive)
CC1CCCC(C(=O)O)N1C(=O)CCS (stereo not given),0.988,1.25% (inactive)
O=C(c1ccc(Cn2c(=O)[nH]c3ccccc3c2=O)cc1)N1CCN(c2ccc(F)cc2)CC1,1,0.05% (inactive)
COc1ccc(C2CC(c3ccccc3F)=NN2c2ccc(S(N)(=O)=O)cc2)cc1 (stereo not given),2.13,-113% (active)
CC[C@H](C)Cc1cn([C@@H](CCCCNC(=O)OC(C)(C)C)C(=O)NCCCCCCCCCCC(=O)N2CCN(C(=O)OC(C)(C)C)CC2)nn1,1.57,-56.9% (inactive)
O=C(Cc1ccccc1)NNC(=O)Nc1cccc(Cl)c1,0.911,8.85% (inactive)
O=C(Nc1ccccc1N1CCN(c2ccccc2)CC1)C12CC3CC(CC(C3)C1)C2,0.927,7.25% (inactive)
